Results published in PubChem BioAssay (NCI).
Compounds without any hit were thinned out: in the full panel of roughly 83,000, 20% have a hit.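 Values shown are percent growth following 48 h exposure of cells in 96-well plates to a single concentration of compound; below 10 was considered active.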 Activity calls are given as the source filed them.

Tested on: MDA-MB-468 breast
Experiment: NCI-60 one-dose screen, 48 h (100 = growth as untreated, 0 = no growth, -100 = all killed)
Conditions: 10 µM unless noted

Structure (SMILES) | growth
CC(C)(C)c1ccc(Cn2c(-c3nonc3N)nc3ccccc32)cc1 | 47.6% (inactive)
N#C/C(=C/C=C/c1ccccc1)S(=O)c1ccccc1 (stereo unspecified) | -56% (active)
O=C(C[n+]1ccnc2ccccc21)c1ccc(O)c(O)c1 | 3.88% (active)
O=C(NNC(=O)N1c2ccccc2C=Cc2ccccc21)c1ccccc1 | 98.9% (inactive)
CCc1cccc(CC)c1N1C(=O)C=CC1=O | 34.7% (inactive)
NCc1cn2cc(Cl)sc2n1 | 101% (inactive)
CC(C)(C)OC(=O)NC(CSCc1ccccc1)C(=O)ON1C(=O)CCC1=O (stereo unspecified) | 115% (inactive)
COc1cc2nc(-c3ccc(C(F)(F)F)cc3)cc(OCCN3CCCC3)c2cc1OC | 89.4% (inactive)
CCN(CC)Cc1c(-c2cccc(OC(F)(F)F)c2)[nH]c2ccc(N3CCCC3)cc2c1=O | 93.1% (inactive)
N#Cc1ccc(-c2ccc3c(c2)NC(=O)/C3=C\c2ccc[nH]2)cc1 | -18.2% (active)
CCC(CC)N1C(=O)/C(=c2\sc3n(c2=O)NC2C(N=3)N(CC)C(=O)N2CC)c2ccccc21 (stereo unspecified) | 79.9% (inactive)
CCOc1ccccc1/C=N\N=C(\N)N/N=C/c1ccccc1OCC | -8.3% (active)
O=[N+]([O-])c1ccc(NC(c2ccccc2)c2ccc3cccnc3c2O)cc1 (stereo unspecified) | -28.9% (active)
COCCn1cc(-c2nc(-c3cc4cccnc4n3C)cs2)c2cc(OC)ccc21 | -28% (active)
COc1ccc(C2NCCc3c2[nH]c2ccccc32)cc1CN1CCN(c2ccc(F)cc2)CC1 (stereo unspecified) | 49% (inactive)
O=C(NO)c1ccc(NCc2csc3ccccc23)cc1 | 76.9% (inactive)
COc1ccc(-c2c(-c3cc(OC)c4c(c3)OCO4)noc2N)cc1 | -2.08% (active)
CN(C)c1ncc(/C=C2\SC(=S)N(Cc3ccccc3Cl)C2=O)s1 | 95.6% (inactive)

Structure (SMILES) | growth
Cc1oc(-c2ccc(Cl)cc2Cl)cc1C(=O)Nc1nccs1 | 94.4% (inactive)
O=C(Nc1cccc(C(F)(F)F)c1)Nc1cccc(C(F)(F)F)c1 | -6.39% (active)
CCOC(=O)CN1/C(=N/c2sc3c(c2C(=O)OCC)CCN(C(=O)OCC)C3)SC(=O)/C1=C\C(=O)OC | 79.6% (inactive)
O=C1NCCS(=O)(=O)/C1=C\C=C\c1cccc(C(F)(F)F)c1 | 17.9% (inactive)
CC[C@@H](C)[C@H](NC(=O)Cn1cc(CNC(=O)[C@@H](NC(=O)OCc2ccccc2)C(C)C)nn1)C(=O)O | 98.5% (inactive)
O=C1c2cccc3cccc(c23)C(=O)N1CC#Cc1ccc2c3c(cccc13)C(=O)N(CCN1CCNCC1)C2=O | 111% (inactive)
COc1ccc(/C(=C\c2ccc3c(c2)OCO3)C(=O)Nc2nc3ccccc3s2)cc1OC | 90.5% (inactive)
CCC(CC)n1c(=O)c(SC2=NC3C(NN2)N(CC)C(=O)N3CC)c(C(=O)O)c2ccccc21 (stereo unspecified) | 23% (inactive)
Cc1[nH]nc2ncc(C#Cc3cncc(C(=O)Nc4ccc(CN5CCN(C)CC5)c(C(F)(F)F)c4)c3)cc12 | 26.1% (inactive)
CN(C)CCNC(=O)c1cccn2c(=O)c3cc4ccccc4cc3nc12 | -43.6% (active)
CCOC(=O)c1cccc(NC2=C(Cl)C(=O)c3nc(C)ccc3C2=O)c1 | -33.4% (active)
CCCCCCCCNC(=O)c1ccc(Cn2c(CCCC)nc3c(N)nc4ccccc4c32)cc1 | -72.6% (active)
CCNc1cc(-c2cccc(OC(F)(F)F)c2)nc2ccc(N3CCCC3)cc12 | -34.9% (active)
Cc1ccc(S(=O)(=O)OCCN(CCOS(=O)(=O)c2ccc(C)cc2)c2c[nH]c(=O)[nH]c2=O)cc1 | 98.5% (inactive)
COc1ccccc1/C=C/C=N/NC1=NC2C(S1)N(C)C(=O)N2c1ccccc1 (stereo unspecified) | 38.5% (inactive)
COc1cccc(Nc2ncnc3cc(NC(=O)CCl)ccc23)c1 | -56% (active)
CC(=O)Oc1ccc(Nc2c3ccccc3nc3ccccc23)cc1 | -25.6% (active)
Cc1ccc(C(=O)c2ccc(CC(=O)NN3C(=O)c4ccccc4C3=O)n2C)cc1 | 93% (inactive)
